# Columns and labels:
# [1] = system: Epidermal growth factor receptor (Homo sapiens), P00533 [T790M]; settings: at 1 µM
# [2] = system: Epidermal growth factor receptor (Homo sapiens), P00533 [L858R,T790M]; settings: at 0.1 µM
# [3] = system: Epidermal growth factor receptor (Homo sapiens), P00533 [L858R,T790M]; settings: at 1 µM
# [4] = molecular target: Ephrin type-A receptor 2 (Homo sapiens) (UniProt P29317); settings: at 0.1 µM
# [5] = molecular target: Ephrin type-A receptor 2 (Homo sapiens) (UniProt P29317); settings: at 1 µM
# [6] = molecular target: T1, Ephrin type-A receptor 3 (Homo sapiens) (UniProt P29320); settings: at 0.1 µM
# T1 sequence (whole entry): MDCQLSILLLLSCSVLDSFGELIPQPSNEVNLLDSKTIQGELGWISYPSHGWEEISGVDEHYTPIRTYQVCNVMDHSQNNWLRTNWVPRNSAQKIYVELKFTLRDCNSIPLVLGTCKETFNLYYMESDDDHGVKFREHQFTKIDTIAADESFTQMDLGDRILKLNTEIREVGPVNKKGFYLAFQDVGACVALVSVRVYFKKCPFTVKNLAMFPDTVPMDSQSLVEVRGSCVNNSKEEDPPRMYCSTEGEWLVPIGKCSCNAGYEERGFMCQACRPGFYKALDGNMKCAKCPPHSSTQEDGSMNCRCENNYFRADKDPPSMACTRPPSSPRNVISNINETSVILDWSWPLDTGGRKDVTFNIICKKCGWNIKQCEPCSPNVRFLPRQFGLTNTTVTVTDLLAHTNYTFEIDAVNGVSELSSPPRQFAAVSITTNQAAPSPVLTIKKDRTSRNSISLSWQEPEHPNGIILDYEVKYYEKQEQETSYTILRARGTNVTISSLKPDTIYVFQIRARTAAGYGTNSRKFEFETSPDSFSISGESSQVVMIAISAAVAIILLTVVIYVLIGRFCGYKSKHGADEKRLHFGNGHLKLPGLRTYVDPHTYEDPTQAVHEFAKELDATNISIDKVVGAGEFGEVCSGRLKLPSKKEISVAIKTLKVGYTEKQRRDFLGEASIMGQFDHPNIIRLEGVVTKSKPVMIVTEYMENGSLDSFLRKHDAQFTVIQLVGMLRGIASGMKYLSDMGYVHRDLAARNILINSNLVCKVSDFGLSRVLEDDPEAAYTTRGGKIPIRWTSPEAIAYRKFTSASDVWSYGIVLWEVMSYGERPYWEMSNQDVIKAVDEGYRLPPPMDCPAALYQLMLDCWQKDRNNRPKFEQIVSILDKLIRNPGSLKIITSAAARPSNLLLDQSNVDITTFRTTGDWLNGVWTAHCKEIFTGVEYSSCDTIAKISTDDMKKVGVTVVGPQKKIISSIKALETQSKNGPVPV
# [7] = molecular target: T1, Ephrin type-A receptor 3 (Homo sapiens); settings: at 1 µM
# [8] = molecular target: Ephrin type-A receptor 4 (Homo sapiens) (UniProt P54764); settings: at 0.1 µM
# Ephrin type-A receptor 4 (Homo sapiens), sequence (P54764 whole entry): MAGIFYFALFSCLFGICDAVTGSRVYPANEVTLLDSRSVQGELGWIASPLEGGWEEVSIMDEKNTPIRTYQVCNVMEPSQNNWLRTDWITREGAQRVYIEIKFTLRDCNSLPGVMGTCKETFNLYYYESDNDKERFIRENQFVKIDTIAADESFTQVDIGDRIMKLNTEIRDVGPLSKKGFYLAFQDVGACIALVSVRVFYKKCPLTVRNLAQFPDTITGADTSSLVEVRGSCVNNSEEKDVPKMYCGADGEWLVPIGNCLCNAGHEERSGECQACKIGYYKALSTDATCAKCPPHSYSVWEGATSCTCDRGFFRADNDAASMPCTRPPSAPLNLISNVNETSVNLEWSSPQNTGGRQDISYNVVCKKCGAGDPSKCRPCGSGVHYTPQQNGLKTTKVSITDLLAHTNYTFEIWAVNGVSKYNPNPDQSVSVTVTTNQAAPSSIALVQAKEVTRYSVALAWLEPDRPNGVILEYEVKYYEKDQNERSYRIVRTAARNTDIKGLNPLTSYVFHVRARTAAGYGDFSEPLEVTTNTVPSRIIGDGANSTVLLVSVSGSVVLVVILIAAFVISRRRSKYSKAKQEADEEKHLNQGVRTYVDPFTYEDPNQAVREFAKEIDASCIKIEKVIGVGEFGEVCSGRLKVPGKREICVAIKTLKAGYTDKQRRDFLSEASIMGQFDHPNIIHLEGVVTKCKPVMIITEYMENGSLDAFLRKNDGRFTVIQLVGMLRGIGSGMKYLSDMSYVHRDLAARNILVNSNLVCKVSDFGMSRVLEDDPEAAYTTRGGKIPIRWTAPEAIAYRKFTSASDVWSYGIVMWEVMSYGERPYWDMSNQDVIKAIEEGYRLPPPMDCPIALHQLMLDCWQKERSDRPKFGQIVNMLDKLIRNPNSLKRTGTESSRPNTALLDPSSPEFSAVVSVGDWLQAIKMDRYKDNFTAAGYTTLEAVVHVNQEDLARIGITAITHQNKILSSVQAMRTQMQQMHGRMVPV
# [9] = molecular target: Ephrin type-A receptor 4 (Homo sapiens) (UniProt P54764); settings: at 1 µM
# [10] = molecular target: T2, Ephrin type-B receptor 2 (Homo sapiens) (UniProt P29323); settings: at 0.1 µM;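 also: reported as mean inhibition of EPHB2, from the GSK PKIS dataset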
# T2 sequence (whole entry): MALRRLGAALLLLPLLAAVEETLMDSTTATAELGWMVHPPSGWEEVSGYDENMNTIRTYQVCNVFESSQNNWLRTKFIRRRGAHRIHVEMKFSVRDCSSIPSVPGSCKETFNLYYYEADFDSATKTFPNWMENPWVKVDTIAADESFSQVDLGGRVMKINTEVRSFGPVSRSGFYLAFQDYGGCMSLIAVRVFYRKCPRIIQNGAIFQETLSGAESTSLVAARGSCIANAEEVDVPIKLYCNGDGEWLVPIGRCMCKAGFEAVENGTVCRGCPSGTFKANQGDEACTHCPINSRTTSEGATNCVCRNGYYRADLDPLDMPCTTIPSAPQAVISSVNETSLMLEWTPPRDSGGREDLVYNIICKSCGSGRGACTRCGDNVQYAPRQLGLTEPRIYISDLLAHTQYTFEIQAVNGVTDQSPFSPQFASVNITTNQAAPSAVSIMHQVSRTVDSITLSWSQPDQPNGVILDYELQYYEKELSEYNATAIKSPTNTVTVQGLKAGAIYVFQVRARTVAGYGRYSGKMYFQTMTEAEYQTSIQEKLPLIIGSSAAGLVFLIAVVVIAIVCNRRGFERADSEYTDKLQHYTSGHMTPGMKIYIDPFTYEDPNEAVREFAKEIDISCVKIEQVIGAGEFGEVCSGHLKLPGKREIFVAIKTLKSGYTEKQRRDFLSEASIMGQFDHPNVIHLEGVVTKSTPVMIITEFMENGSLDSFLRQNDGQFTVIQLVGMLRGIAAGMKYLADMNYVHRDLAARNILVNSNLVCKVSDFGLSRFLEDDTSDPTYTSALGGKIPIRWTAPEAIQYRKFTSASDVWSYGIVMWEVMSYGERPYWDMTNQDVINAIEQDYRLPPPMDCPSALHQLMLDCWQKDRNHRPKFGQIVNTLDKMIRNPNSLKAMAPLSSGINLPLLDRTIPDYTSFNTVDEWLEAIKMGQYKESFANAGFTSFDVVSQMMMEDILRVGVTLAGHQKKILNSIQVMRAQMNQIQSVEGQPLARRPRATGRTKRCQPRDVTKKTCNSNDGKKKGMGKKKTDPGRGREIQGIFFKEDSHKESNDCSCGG
# Epidermal growth factor receptor (Homo sapiens), P00533 [L858R,T790M], sequence (P00533 whole entry T790M/L858R, looked up): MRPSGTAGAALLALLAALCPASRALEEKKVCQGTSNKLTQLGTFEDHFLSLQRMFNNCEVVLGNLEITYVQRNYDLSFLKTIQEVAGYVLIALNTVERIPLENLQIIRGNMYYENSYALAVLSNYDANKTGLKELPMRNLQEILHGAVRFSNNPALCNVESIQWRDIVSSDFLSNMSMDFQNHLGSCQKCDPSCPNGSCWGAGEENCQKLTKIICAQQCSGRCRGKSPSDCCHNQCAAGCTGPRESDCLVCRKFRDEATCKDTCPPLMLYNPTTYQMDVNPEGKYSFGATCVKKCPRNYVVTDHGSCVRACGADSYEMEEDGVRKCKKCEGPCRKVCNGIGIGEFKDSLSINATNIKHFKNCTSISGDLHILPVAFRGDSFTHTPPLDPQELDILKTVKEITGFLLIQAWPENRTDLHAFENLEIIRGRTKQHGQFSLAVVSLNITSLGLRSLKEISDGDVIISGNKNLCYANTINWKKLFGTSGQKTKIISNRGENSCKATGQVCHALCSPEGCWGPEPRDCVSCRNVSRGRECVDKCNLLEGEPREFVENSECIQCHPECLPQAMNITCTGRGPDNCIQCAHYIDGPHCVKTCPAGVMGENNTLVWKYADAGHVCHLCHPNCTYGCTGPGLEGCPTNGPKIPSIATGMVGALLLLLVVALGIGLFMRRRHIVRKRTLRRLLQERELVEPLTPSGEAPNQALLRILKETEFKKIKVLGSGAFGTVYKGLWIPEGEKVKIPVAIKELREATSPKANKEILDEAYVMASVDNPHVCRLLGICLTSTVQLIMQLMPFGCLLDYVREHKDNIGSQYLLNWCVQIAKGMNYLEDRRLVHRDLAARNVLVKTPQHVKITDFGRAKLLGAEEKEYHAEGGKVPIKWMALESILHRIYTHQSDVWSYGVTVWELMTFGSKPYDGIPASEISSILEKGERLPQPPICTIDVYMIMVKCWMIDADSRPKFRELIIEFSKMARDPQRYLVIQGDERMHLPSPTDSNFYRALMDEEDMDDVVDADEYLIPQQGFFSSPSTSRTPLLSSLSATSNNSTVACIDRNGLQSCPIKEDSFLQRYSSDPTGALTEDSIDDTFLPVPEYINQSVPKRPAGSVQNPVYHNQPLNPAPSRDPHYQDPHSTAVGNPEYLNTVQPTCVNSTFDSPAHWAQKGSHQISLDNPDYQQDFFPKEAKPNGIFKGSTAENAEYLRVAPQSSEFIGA
# Ephrin type-A receptor 2 (Homo sapiens), sequence (P29317 whole entry): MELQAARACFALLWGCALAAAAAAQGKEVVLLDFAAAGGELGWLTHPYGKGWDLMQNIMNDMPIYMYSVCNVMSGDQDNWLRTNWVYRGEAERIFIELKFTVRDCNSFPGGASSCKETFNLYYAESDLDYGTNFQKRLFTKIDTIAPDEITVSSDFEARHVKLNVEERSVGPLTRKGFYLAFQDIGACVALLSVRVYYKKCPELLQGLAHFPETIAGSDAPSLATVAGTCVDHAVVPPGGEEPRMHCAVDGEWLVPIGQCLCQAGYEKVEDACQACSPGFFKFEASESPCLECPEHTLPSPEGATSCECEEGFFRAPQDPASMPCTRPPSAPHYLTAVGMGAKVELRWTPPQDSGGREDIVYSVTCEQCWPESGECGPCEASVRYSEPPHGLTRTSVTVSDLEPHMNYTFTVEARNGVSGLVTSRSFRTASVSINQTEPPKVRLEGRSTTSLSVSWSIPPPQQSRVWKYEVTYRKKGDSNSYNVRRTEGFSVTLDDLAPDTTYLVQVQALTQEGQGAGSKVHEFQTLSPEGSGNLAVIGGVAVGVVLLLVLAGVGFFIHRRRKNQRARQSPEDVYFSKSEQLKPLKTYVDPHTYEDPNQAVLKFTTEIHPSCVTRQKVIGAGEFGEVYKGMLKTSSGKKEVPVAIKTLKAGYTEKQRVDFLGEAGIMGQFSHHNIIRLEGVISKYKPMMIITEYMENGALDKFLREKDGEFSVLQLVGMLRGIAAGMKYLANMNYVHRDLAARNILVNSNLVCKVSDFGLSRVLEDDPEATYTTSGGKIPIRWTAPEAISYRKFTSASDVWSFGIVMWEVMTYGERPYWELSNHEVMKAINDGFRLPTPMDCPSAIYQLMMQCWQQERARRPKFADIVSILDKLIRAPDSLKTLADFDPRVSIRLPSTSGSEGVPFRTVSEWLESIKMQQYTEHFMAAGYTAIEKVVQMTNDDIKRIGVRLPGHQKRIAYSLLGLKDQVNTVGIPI
# Epidermal growth factor receptor (Homo sapiens), P00533 [T790M], sequence (P00533 whole entry T790M): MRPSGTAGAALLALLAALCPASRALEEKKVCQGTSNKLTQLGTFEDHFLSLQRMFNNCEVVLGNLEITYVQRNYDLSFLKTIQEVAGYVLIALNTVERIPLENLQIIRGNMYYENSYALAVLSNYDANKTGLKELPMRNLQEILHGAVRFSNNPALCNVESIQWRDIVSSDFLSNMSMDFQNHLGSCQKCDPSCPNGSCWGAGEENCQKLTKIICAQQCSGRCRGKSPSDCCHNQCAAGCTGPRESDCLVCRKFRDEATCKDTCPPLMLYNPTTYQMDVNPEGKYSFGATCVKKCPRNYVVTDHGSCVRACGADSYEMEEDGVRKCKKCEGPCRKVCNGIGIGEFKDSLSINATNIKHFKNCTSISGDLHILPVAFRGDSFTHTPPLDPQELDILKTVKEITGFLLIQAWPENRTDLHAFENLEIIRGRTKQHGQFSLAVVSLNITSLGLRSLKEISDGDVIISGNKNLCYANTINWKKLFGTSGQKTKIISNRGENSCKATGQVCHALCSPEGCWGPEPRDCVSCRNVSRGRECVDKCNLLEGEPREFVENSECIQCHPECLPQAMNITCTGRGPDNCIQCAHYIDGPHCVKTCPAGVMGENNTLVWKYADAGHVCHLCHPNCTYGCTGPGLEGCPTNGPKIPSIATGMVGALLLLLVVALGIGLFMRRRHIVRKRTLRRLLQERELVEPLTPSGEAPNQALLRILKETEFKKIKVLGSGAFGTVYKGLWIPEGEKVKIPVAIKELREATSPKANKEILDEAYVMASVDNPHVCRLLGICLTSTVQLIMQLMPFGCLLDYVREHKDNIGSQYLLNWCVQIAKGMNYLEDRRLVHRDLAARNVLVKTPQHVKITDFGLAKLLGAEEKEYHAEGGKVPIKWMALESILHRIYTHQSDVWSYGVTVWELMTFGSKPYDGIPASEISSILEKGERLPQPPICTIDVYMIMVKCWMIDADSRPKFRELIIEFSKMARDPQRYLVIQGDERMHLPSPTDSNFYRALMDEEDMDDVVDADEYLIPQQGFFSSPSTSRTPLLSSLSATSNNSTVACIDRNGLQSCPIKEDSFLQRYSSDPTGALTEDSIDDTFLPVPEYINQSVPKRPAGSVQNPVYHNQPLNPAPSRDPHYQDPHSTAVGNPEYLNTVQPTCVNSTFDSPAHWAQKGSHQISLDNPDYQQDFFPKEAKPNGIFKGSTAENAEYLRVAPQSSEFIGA
SMILES,inhibition [1],inhibition [2],inhibition [3],inhibition [4],inhibition [5],inhibition [6],inhibition [7],inhibition [8],inhibition [9],inhibition [10]
CCCN1CCC(c2ccc(Nc3nc(Nc4cc(F)ccc4C(N)=O)c4cc[nH]c4n3)c(OC)c2)CC1,81.7%,53.7%,89.1%,1.29%,-0.82%,3.91%,4.22%,6.74%,12.9%,6.06%
c1ccc(-c2nc3n(c2-c2ccc4c(c2)OCO4)CCC3)nc1,0.6%,1.92%,1.45%,-2.56%,-2.85%,-0.11%,1.96%,4.05%,2.75%,1.03%
N#Cc1c(NC(=O)CN2CCOCC2)sc2c1CCCC2,4.76%,2.42%,4.77%,1.79%,1.43%,5.54%,6.42%,7.58%,13.1%,8.79%
COc1cc2c(cc1Nc1nc(Nc3ccsc3C(N)=O)c3cc[nH]c3n1)N(C(=O)CN(C)C)CCC2(C)C,70.8%,51.9%,84.7%,1.53%,0.81%,4.65%,4.34%,7.86%,6.49%,6.01%
CCn1c(-c2nonc2N)nc2ccccc21,-1.8%,2%,-0.39%,-0.14%,0.64%,5.44%,3.08%,7.78%,9.13%,6.72%
CCN1CCC(CC(=O)Nc2n[nH]c3nnc(-c4cccc(F)c4F)cc23)CC1,3.4%,1.92%,1.26%,0.75%,1.02%,3.31%,2.84%,5.3%,7.67%,-4.82%
COc1cc(Nc2nccc(Nc3ccc4c(C)n[nH]c4c3)n2)cc(OC)c1OC,5.15%,4.13%,20.9%,28%,71%,6.23%,15.3%,41.4%,75.2%,19.3%
COc1ccc(-c2nn3ncccc3c2-c2ccnc(Nc3ccc4c(c3)OCCO4)n2)cc1,5.19%,0.11%,17.8%,-0.24%,0.86%,-1.04%,0.38%,0.61%,13.8%,1.72%
CC(C)(CO)CNC(=O)c1ccc2c(c1)/C(=N/Nc1ccc(S(N)(=O)=O)cc1)C(=O)N2,-0.95%,-1.33%,-1.42%,-2.4%,-2.69%,-0.22%,1.81%,-0.06%,10.3%,-4.35%
COc1ccc(-c2cc3c(N)ncnc3o2)cc1,-2.06%,-0.41%,-0.81%,-3.93%,-2.53%,-3.56%,-2.59%,-2.85%,1.4%,-3.46%
CN1CCC(n2cnc(-c3ccc(F)cc3)c2-c2ccnc(N)n2)CC1,1.75%,-4.77%,0.83%,0.47%,-0.42%,1.8%,2.95%,5.99%,7.11%,5.98%
Nc1nc(-c2cccc(Cl)c2)c(-c2ccc3ncccc3n2)s1,6.65%,5%,7.85%,0.6%,0.92%,4.59%,4.27%,11%,14.8%,6.05%
Fc1ccc(-c2nn3ccccc3c2-c2ccncc2)cc1,–,–,–,-1.52%,-1.41%,3.94%,5.1%,5.14%,11.7%,5.2%
COc1cc(N2CCN(C(C)C)CC2)ccc1Nc1nc(Nc2ccc(F)cc2C(N)=O)c2cc[nH]c2n1,79.5%,56.5%,90.4%,0.87%,-0.92%,1.78%,1.28%,4.96%,6.43%,4.59%
COc1cccc(-c2c[nH]c3c(N/N=C/c4ccncc4)ncnc23)c1,2.55%,2.51%,22.9%,3.62%,14.6%,3.44%,6.01%,8.17%,30.5%,10.3%
COC(=O)Nc1nc2ccc(Oc3ccc(NC(=O)Nc4cccc(Cl)c4)cc3)cc2[nH]1,-0.68%,-2.96%,0.71%,7.68%,41.2%,4.1%,8.5%,22.3%,62.9%,36.9%
FC(F)(F)c1cccc(-c2nn3ncccc3c2-c2ccnc(Nc3ccc4c(c3)OCCO4)n2)c1,8.22%,2.69%,15.9%,2.29%,1.84%,2.54%,3.44%,4.56%,7.91%,3.11%
COC(=O)Nc1nc2ccc(S(=O)(=O)c3ccc(NC(=O)Nc4cc(C(F)(F)F)ccc4F)cc3)cc2[nH]1,0.19%,0.89%,-0.68%,2.49%,6.48%,3.46%,4.35%,4.8%,9.4%,6.82%
COc1ccc2[nH]c3c4[nH]c5ccc(OC)cc5c4c4c(c3c2c1)C(=O)NC4=O,17.9%,9.7%,53.1%,2.52%,0.85%,5.78%,6.32%,10.1%,22.6%,10.7%
[O-][S+]1CCN(Cc2ccc(-c3ccc4ncnc(Nc5ccc(OCc6cccc(F)c6)c(Cl)c5)c4c3)o2)CC1,22%,1.22%,5.52%,1.19%,0.52%,5.19%,2.42%,7.3%,11.6%,9.52%
CCOc1ccc2c(-c3ccnc(Nc4cccc(C(F)(F)F)c4)n3)cnn2n1,-0.36%,0.8%,0.09%,1.2%,0.67%,1.59%,5.76%,6.67%,9.91%,7.74%
COc1cccc(-n2ncc3c(N/N=C/c4ccc(F)cc4)ncnc32)c1,3.89%,1.74%,1.29%,4.28%,5.62%,4.05%,4.06%,7.96%,15.7%,5.53%
Cc1ccc2c(-c3ccnc(Nc4ccccc4)n3)c(-c3ccc(F)cc3)nn2n1,51.1%,33.7%,81.9%,6.42%,15%,9.53%,18.1%,11.5%,52.1%,24.9%
Fc1cccc(COc2ccc(Nc3ncnc4sc(-c5ccco5)cc34)cc2Cl)c1,3.73%,0.58%,3.48%,2.14%,1.92%,3.15%,4.97%,7.43%,9.74%,9.21%
CC(=O)NCc1cccc(C#Cc2cncnc2Nc2ccc(OCc3cccc(F)c3)c(Cl)c2)c1,0.3%,1.41%,1.74%,-3.31%,-4.19%,-2.09%,0.64%,-2.22%,–,0.63%
Clc1ccc(-c2nn3ncccc3c2-c2ccnc(Nc3ccccc3)n2)cc1,14.4%,9.72%,53.3%,-1.33%,2.12%,1.69%,7.97%,3.45%,23.3%,8.11%
NS(=O)(=O)c1ccc(N/N=C2\C(=O)Nc3ccc4ncccc4c32)cc1,-0.36%,1.77%,5.28%,1.99%,9.56%,5.42%,12.4%,8.83%,31%,8.06%
CCNC(=O)O[C@H]1CN[C@H](C#Cc2cc3ncnc(Nc4ccc(OCc5cccc(F)c5)c(Cl)c4)c3s2)C1,10.6%,2.62%,4.48%,3.3%,2.25%,6.99%,4.34%,8.98%,6.16%,8.39%

# From ChEMBL document CHEMBL1961873, “Compounds: GSK PKIS; Assays: Nanosyn kinase panel” (2012)
